Among the data in PubChem BioAssay AID463173 (ICCB-Longwood Screening Facility, Harvard Medical School, 2010) are survival values, retold here.

The whole screen tested about 52,000 compounds, of which about 4,300 (8.3%) were called active. The sample as a whole holds a higher share of actives than the screen did. A number with no mark means an inactive call. Rule as the data show it: active = survival mostly below about 52% (no sharp cut-off); inactive = mostly above about 56%.

The subject of the experiment is DeltatarO mutant. Nature of the experiment: S. aureus survival, RN4220 and DeltatarO strains – OD600, teichoic acid synthesis inhibitors, primary screen (AID 463173). The settings on record: S. aureus RN4220 wild type/DeltatarO growth, OD600, 18 h, hits give low values, screened at 18.75 µg/mL (by protocol).
As to `COc1ccc(-n2ccnc(NCc3ccccc3OC)c2=O)cc1`, the survival is 89%. The result for `COc1ccc(CC2C(=O)Nc3ccc(Br)cc32)cc1OC` (stereo unspecified) reads 82%; that for `Cn1c(=O)oc2cc(S(=O)(=O)CCC(=O)N3CCN(c4cccc(Cl)c4)CC3)ccc21`, 81%. For the molecule `CCOC(=O)c1c(-c2ccc(C)cc2)csc1NC(=O)c1cc(=O)c2cc(Cl)ccc2o1`, the survival is 116%. As to `CCOC(=O)c1cccc(NC(=O)[C@@H](c2ccccc2)N2Cc3ccccc3C2=O)c1`, the survival was 58%. The figure for `Cc1ccc2onc(CNC(=O)NCc3ccc(Cl)cc3)c2c1` is 77%; for `CC(=O)N1CCN(C(=O)C(=O)Nc2c3c(nn2-c2ccc(Cl)cc2)CSC3)CC1` it is -1% (active). With `CCOC(=O)C1CCCN(C(=O)Cn2ncc3c([nH]c4ccc(C)cc43)c2=O)C1` (stereo unspecified), the survival was 81%. On to `Cc1cc(C)n(C(C)CC(=O)Nc2cccc(C(F)(F)F)c2)n1` (stereo unspecified), for which the survival was 73%. The result for `CCc1ccc(-n2nc(CO)c(C(=O)NCCCCc3ccccc3)n2)cc1` reads 47%.

Regarding `Cc1ccc(Sc2c(C)nn(C(=O)c3ccc(Cl)cc3)c2C)cc1`, the survival was 19% (active).

`O=C(COc1ccc(F)cc1)Nc1nnc(S(=O)(=O)N2CCCC2)s1`: the survival was 39% (active). The result for `O=C(NC1CCCC1)c1ccc(CSc2nc3cccnc3n2Cc2ccc(F)cc2)cc1` reads 63%.

Take `CCC(C(=O)Nc1cccc(-c2nc3cccnc3s2)c1C)c1ccccc1` (stereo unspecified): the survival is 92%. Consider `O=C(Nc1ccccc1)N(Cc1c[nH]c2ccccc12)C1CCCCCC1`, for which the survival was 52%. The result for `COc1ccc(C2C=C(c3ccc(F)cc3)Nc3nc(-c4ccc(Cl)cc4)nn32)cc1` (stereo unspecified) reads 104%; that for `O=C(CSc1nc2c([nH]c3ccccc32)c(=O)n1-c1ccccc1)N1CCc2ccccc21`, 101%; that for `COc1ccccc1C(=O)Nc1nnc(S(=O)(=O)N2CCCCC2)s1`, 69%. Consider `O=C(NCCc1nc2ccccc2n1Cc1ccc(Cl)cc1Cl)c1ccco1`, for which the survival was 49% (active). For the molecule `COc1ccc(-c2noc(CC(=O)Nc3ccc(Br)cc3C)n2)cc1`, the survival was 59%. `CCOc1ccccc1CNC(=O)CCn1cccn1`: the survival was 67%. The figure for `Cc1ccc(-c2nnc(NC3CCCC3)s2)cc1` is 76%. The figure for `CC(=O)c1ccc(NC(=O)c2nc(-c3ccccc3)n(-c3ccc(C)cc3)n2)cc1` is 60%; for `CCOc1nc(NC(=O)NS(=O)(=O)Oc2ccccc2)nc(-c2ccccc2)n1` it is 70%; for `Cc1ccc(-c2nn3c(C)nnc3c3ccccc23)cc1S(=O)(=O)NC(C)(C)CO` it is 74%.

As for `O=C(CN1CCC(NC(=O)Nc2ccccc2-c2ccccc2)CC1)NCc1ccco1`, the survival is 78%.
